Screening data from PubChem BioAssay.
PrP 5UTR inh – suppresses PrP 5' UTR mRNA reporter expression; 340,000 tested, 0.35% active; AID 488862; cell-based PrP 5' UTR mRNA reporter, plate reader; inhibition, % (no concentration beside the values); in the data active = inhibition above about 52%; note: 0 = median of the neutral control wells
Yp Topo-I inh – blocks Yersinia pestis topoisomerase I activity; Y. pestis Topo-I cleavage product accumulation, plate reader; activity, % at 10 µM; 360,000 tested, 0.064% active; AID 504884; in the data active = activity above about 50%, passing the limit was not always enough
CCHF vOTU inh – CCHFV vOTU protease inhibition | Pep-AMC fluorescence | inhibition, % at 11.5 µM | 370,000 tested, 0.55% active; in the data active = inhibition above about 30%; note: 0% = vehicle wells with enzyme and 100% = no enzyme wells
BJeLR viability – kills HRASV12-expressing BJeLR cells. AID 1554. inhibition, % (test concentration not listed). 300,000 tested, 0.17% active. BJeLR (HRASV12) viability, CellTiter-Glo ATP luminescence, 48 h; in the data active = inhibition above about 50%
PrPC surface inh – inhibitors of human cell surface prion protein PrPC. P04156. 370,000 tested, 0.43% active. inhibition, % at 13.8 µM. TR-FRET read-out; in the data active = inhibition above about 24%; note: 0% = median of the test wells and 100% = reference compound wells
PfHsp40 rescue – rescue of PfHsp40-mediated yeast toxicity; S. cerevisiae expressing PfHsp40, growth rescue, ATP luminescence; growth rescue, % at 12.5 µM; 340,000 tested, 0.68% active; AID 504582; in the data active = growth rescue above about 28%, passing the limit was not always enough;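 note: yeast W303a lacking pdr1 and pdr3 grown in galactose medium; growth measured after three days at 30 °C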
* = called active by the depositor; ? = inconclusive; nt = no result shown; ! = repeats disagree. Hits are enriched below; roughly 2% of the tested compounds scored in any of these assays.

SMILES	PrP 5UTR inh	Yp Topo-I inh	CCHF vOTU inh	BJeLR viability	PrPC surface inh	PfHsp40 rescue
O=C(/C=C/c1ccco1)Nc1scc(-c2ccccc2)c1C(=O)O	-25	-8	2	14	-16	7
COc1ccc(Br)cc1C(=O)NCc1cccnc1	-8	4	-8	-7	0	34*
CCS(=O)(=O)c1ccc(N=Nc2ccc(O)c3ncccc23)c(OC)c1	16	-20	-2	21	-9	214*
COc1ccc(C(=O)NNC(=O)c2ccncc2)cc1[N+](=O)[O-]	-19	11	8	-6	-7	-1
COc1cc2c(ccc3c4cc(OC)c(OC)cc4c[n+](C)c23)cc1O	21	-44	19	nt	-38	127*
CCCCNC(=O)C[C@H]1C[C@@]2(C(=O)OC)C(=C[C@H](C(C)(C)C)O[C@@H]2C)N(Cc2ccccc2)C1=O	nt	nt	4	nt	-4	nt
C/C(=N\NC(=O)c1ccccc1O)c1c(O)n(C2CCCCC2)c(=O)[nH]c1=O	2	2	24	5	-3	79*
Cc1ccccc1/C=C1\SC(=S)N(/N=C/c2cc([N+](=O)[O-])ccc2O)C1=O	-19	5	0	-6	-7	229*
C=CCn1c(SCC(=O)c2ccc(OC)cc2)nnc1-c1cc2cccc(OC)c2o1	3	67*	14	4	12	-1
COC(=O)COc1ccccc1C(N)=O	-12	4	-5	-4	2	-2
Cc1nn(-c2ccccc2)c(Cl)c1CN(C(=O)CCl)c1ccc(Cl)cc1	-20	39	-2	133*	-72	1
Cc1cnc(C(=O)N2CCN(S(=O)(=O)c3cc(C(F)(F)F)cc(C(F)(F)F)c3)CC2)cn1	-2	-2	10	nt	-1	-1
N/C(=N\OC(=O)c1ccc(Cl)cc1)c1ccc(Cl)cc1	-106	-8	9	-14	1	0
COC(=O)C1=NN(C(=O)c2cccc(Br)c2)C(O)(c2ccc(Cl)cc2)C1 (stereo not drawn)	3	17	16	3	3	494*
COc1ccc(Oc2coc3cc(OC(=O)/C=C/c4ccccc4)ccc3c2=O)cc1	-10	8	-11	0	-4	95*
CC(=O)N1CCN(c2ccc(N3CCN(Cc4ccccc4)[C@H](C)C3)c(C)c2)[C@H](C)C1	nt	nt	-2	nt	-3	nt
CCCCCCC(C)(C)c1ccc([C@@H]2C[C@H](O)CC[C@H]2CCCO)c(O)c1	-21	25	19	nt	8	68*
COc1cc(C(=O)O/N=C(\N)c2ccccn2)cc(OC)c1OC	-30	-2	-9	-7	7	0
CCOC(=O)[C@@]12CCCC=C1N(CCc1ccc(Cl)cc1)C(=O)[C@H]2CC(=O)NCc1cccs1	nt	nt	4	nt	4	nt
Cc1ccc2cc3c(N)c(C(=O)N4CCOCC4)sc3nc2c1	-50	-2	7	-6	-35	-1
CCN(CC)C(=O)CSc1nnc(-c2ccc(C(C)(C)C)cc2)n1Cc1ccco1	nt	nt	-1	nt	6	nt
C[C@H]1COC2=C1C(=O)C(=O)c1c2ccc2c1CCCC2(C)C	-38	-2	nt	5	nt	72*
CCOc1ccccc1C1C(C#N)=C(N)SC(N)=C1C#N	-30	2	16	-5	47*	-1
CC(C)(C)c1ccc(-c2nnc(SCC(=O)c3ccc4ccccc4c3)n2-c2ccc(Cl)cc2)cc1	nt	nt	0	nt	-2	nt
Oc1c(Cl)cc(Cl)c2c1NCCC2	-15	-13	0	-8	-3	87*
SMILES	PrP 5UTR inh	Yp Topo-I inh	CCHF vOTU inh	BJeLR viability	PrPC surface inh	PfHsp40 rescue
C=CCN1C(=O)[C@@H](CC(=O)NCc2ccccc2)[C@]2(C(=O)OC)CCCCC=C12	nt	nt	4	nt	9	nt
N#Cc1ccc(-c2nc3ccc(Br)cn3c2Cc2cccc(Cl)c2)cc1	nt	nt	6	nt	23	nt
COc1ccc(CN2CCN(C(c3ccc(F)cc3)c3ccc(F)cc3)CC2)c(OC)c1OC	-2	14	0	12	-3	39*
O=S1(=O)c2ccc(Br)cc2OC[C@H](Cc2ccccc2)N1Cc1cn(Cc2ccc(C(F)(F)F)cc2)nn1	nt	nt	12	nt	-2	nt
O=C(/C=C/c1ccccc1[N+](=O)[O-])NCCc1ccc(F)cc1	-15	-7	0	-3	-14	1
O=c1cccc2n1Cc1cc3ccccc3nc1-2	-121	-4	-226	3	-25	2
O=C(Nc1ccc2nc(-c3ccco3)c(-c3ccco3)nc2c1)N1CCN(c2ccccn2)CC1	6	-7	30*	5	-12	1
Cc1ccc(C(C)(C)C)cc1S(=O)(=O)Nc1nc2ccccc2nc1Cl	-16	6	24	9	27*	6
Cc1ccc(CN(C)C(=O)c2cc(COc3cccc(C(F)(F)F)c3)on2)o1	-5	?	10	-6	1	6
O=C(CSc1nc2sc3c(c2c(=O)n1-c1ccc(Cl)cc1)CCCC3)c1ccccc1Cl	nt	nt	-1	nt	-1	nt
COc1ccc(S(=O)(=O)NC2CC3CCC2C3)cc1 (stereo not drawn)	-12	7	-8	-15	2	95*
COC(=O)[C@@H]1Cc2c([nH]c3ccccc23)C(C)(C)N1C(=O)CCl	-11	-6	4	91*	6	0
CC(C)(C)OC(=O)NCc1ccc(NC(=O)c2nc[nH]c2C(=O)NCCCNC(=O)c2[nH]cnc2C(=O)Nc2ccc(CNC(=O)OC(C)(C)C)cc2)cc1	22	79*	nt	nt	nt	-2
CCc1ccc(-c2ccc3nnc(SC)n3n2)cc1	-25	16	10	0	-17	2
COc1ccc(-c2oc3ccccc3c2C#Cc2cncn2C)cc1	-20	19	4	nt	-1	336*
COc1ccc(Cc2nc(-c3ccc(NC(=O)c4cccnc4)cc3)no2)cc1	-11	3	4	90*	1	0
Cc1cccc(CSC(Nc2ccc(F)cc2)=C(C#N)C#N)c1	-16	0	-11	19	19	0
Cc1cc(C)n(-c2ccc(N3CCOCC3)nn2)n1	-32	0	1	5	-8	36*
COc1cccc(CNC(=O)C2CCCN(S(=O)(=O)c3cccc4nonc34)C2)c1 (stereo not drawn)	-14	1	-1	-6	-17	38*
C/C(=N\NC(=O)c1ccccc1Cl)c1c(O)n(C2CCCCC2)c(=O)[nH]c1=O	-24	-3	23	8	3	-1
O=C(NN=Cc1ccc(O)cc1O)c1ccccc1NS(=O)(=O)c1cccs1	-4	-8	13	nt	13	70*
COC(=O)[C@]12C[C@H](CC(=O)NCc3ccccc3)C(=O)N(Cc3ccccc3)C1=C[C@H](C1CCCC1)O[C@@H]2C	nt	nt	4	nt	-2	nt
Cc1ccc(-c2[nH]c3cc(C(N)=O)ccc3c(=O)c2O)cc1	-18	-2	10	8	-30	44*
CCCCn1c(-c2ccsc2)nc2c1c(=O)[nH]c(=O)n2CCC	-3	0	-12	0	-5	0
O=C(C(=O)N1CCC(CNS(=O)(=O)c2cccc(C(F)(F)F)c2)CC1)c1cc2ccccc2o1	nt	nt	9	nt	-9	nt
CCOC(=O)c1cnc(-n2nc(C)cc2C)nc1NC1CCCC1	-5	16	-1	-2	4	163*
COc1cc(OC)c(-c2c3cc(O)c(=O)cc-3oc3cc(O)c(O)cc23)cc1OC	-33	-6	10	nt	-19	228*
